697 NFkB inh – inhibitors of the PMA/ionomycin-induced NF-kB reporter in 697 B cells | 697 B-cell NF-kB luciferase reporter, 16 h | inhibition, % at 4 µM | 330,000 tested, 0.33% active; in the data active = inhibition above about 35%
Jurkat NFkB inh – inhibitors of the PMA/ionomycin-induced NF-kB reporter in Jurkat cells; PMA/ionomycin-induced NF-kB luciferase reporter, luminescence; inhibition, % at 4 µM; 330,000 tested, 0.53% active; in the data active = inhibition above about 50%
Gli-Sufu antag – antagonists of Gli-Sufu signaling; Sufu-KO-LIGHT fibroblasts, Gli luciferase reporter luminescence; inhibition, % at 5 µM; AID 588413; 340,000 tested, 0.74% active;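 active = inhibition above about 55%, limit read from the data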;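 also: 0% = DMSO-treated cells and 100% = wells with medium but no cells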
aSyn 5UTR inh – 5' untranslated region of α-synuclein, MLPCN primary screen | AID 1813 | alpha-synuclein 5'UTR reporter, inhibitor activity | inhibition, % (tested at 7.5 µM) | 300,000 tested, 0.82% active; in the data active = inhibition above about 60%;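 also: H4 neuroglioblastoma cells stably carrying SNCA 5'UTR luciferase fusion; 0% = DMSO wells and 100% = positive control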
Mdm2-MdmX inh – disrupts the human Mdm2-MdmX interaction | SaOS-2 split-luciferase Mdm2/MdmX complementation, luminescence | 330,000 tested, 3% active | inhibition, % at 8 µM | O15151+Q00987;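 active = inhibition of at least 50% at 8 µM in the primary screen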
Target sequence (O15151 whole entry, looked up): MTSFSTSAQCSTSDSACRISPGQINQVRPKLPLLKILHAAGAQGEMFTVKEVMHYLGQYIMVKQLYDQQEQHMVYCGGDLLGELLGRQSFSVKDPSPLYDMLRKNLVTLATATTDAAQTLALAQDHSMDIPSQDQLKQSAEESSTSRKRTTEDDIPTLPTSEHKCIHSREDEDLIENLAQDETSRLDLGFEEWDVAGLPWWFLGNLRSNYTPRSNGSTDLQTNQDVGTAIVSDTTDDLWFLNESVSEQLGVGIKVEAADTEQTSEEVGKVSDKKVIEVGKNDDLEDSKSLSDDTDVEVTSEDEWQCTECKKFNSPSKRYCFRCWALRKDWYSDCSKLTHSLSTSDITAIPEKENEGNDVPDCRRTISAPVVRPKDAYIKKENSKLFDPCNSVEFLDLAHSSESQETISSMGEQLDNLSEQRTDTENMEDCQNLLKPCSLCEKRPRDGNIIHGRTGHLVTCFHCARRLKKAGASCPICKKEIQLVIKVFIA
Target sequence (Q00987 whole entry, looked up): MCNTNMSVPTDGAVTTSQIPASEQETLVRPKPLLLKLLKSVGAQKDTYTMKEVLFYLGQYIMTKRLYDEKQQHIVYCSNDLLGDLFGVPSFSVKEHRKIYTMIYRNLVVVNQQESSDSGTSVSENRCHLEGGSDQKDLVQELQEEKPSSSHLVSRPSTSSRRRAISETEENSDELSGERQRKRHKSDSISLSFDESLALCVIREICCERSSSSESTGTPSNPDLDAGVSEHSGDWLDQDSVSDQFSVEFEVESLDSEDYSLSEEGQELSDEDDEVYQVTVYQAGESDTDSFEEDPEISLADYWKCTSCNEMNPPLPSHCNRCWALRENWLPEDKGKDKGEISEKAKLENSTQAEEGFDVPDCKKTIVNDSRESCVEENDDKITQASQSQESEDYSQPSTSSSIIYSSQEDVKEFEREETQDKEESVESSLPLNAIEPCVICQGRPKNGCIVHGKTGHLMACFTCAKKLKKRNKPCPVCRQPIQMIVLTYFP
KLF5 inhibitor – suppresses KLF5 promoter-driven expression | 290,000 tested, 0.23% active | AID 1700 | inhibition, % at 5 µM | DLD-1 KLF5 promoter-luciferase reporter, luminescence;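 active = inhibition above a per-plate limit of that plate's mean compound inhibition plus 3 SD, cut at about 60% in these data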;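 also: 0% = DMSO wells and 100% = LY294002 at 200 µM; higher means less KLF5 promoter-driven luciferase light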
Mdm2-MdmX conf – human Mdm2/MdmX binding inhibition, confirmed | shares compounds with Mdm2-MdmX inh | luminescent assay | inhibition, % at 8 µM | 10,000 tested, 55% active | AID 489028; in the data active = inhibition above about 40%
FLuc counter – inhibits full-length luciferase, flagging false Mdm2/MdmX hits. shares compounds with Mdm2-MdmX inh. SaOS-2 full-length luciferase counterscreen, luminescence. inhibition, % at 8 µM. 6,200 tested, 77% active. AID 504607;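 active = mean inhibition at 8 µM reaching about 37%, which flags the compound as non-specific, limit read from the data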;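 also: p53-null SaOS-2 cells with luciferase driven by a doxycycline-inducible promoter; compound on cells about two nights before reading with doxycycline added after day one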
* hit, by the source's call. In the library only some 4.1% were active in any assay of this set; here they are far more common.

For O=c1cc(O)c2sc(Nc3ccc(Cl)c(F)c3)nc2[nH]1 the results were 697 NFkB inh 6, Jurkat NFkB inh -5, Gli-Sufu antag 4, aSyn 5UTR inh -1, Mdm2-MdmX inh 72*, KLF5 inhibitor -3, Mdm2-MdmX conf 56* and FLuc counter 45*.
For C/C(=C\c1ccc(C(=O)O)cc1)c1ccc2c(c1)C(C)(C)CCC2(C)C the results were 697 NFkB inh -77, Jurkat NFkB inh 7, Gli-Sufu antag 34, Mdm2-MdmX inh 58*, Mdm2-MdmX conf 52* and FLuc counter 44*.
Screening COc1cccc(/C=C2/Sc3ccc(C(=O)NCCN4CCCC4)cc3NC2=O)c1 returned 697 NFkB inh 6, Jurkat NFkB inh -6, Gli-Sufu antag 3, aSyn 5UTR inh 8, Mdm2-MdmX inh 58*, KLF5 inhibitor -18 and Mdm2-MdmX conf 10.
Screening CCOc1ccc(CN2CCN(CC(O)Cn3c4ccccc4c4ccccc43)CC2)cc1 (centres undefined) returned 697 NFkB inh 2, Jurkat NFkB inh 0, Gli-Sufu antag -6, aSyn 5UTR inh -10, Mdm2-MdmX inh 89*, KLF5 inhibitor 0, Mdm2-MdmX conf 72* and FLuc counter 36.
`COc1ccc2[nH]c(=O)c(CN(c3ccccc3OC)S(=O)(=O)c3ccccc3)cc2c1` gave 697 NFkB inh -2, Jurkat NFkB inh 25, aSyn 5UTR inh -69, Mdm2-MdmX inh 60*, KLF5 inhibitor 0, Mdm2-MdmX conf 38 and FLuc counter 89*.
For CCC(C)c1ccc(OCCCCN2CCOCC2)cc1 (centres undefined) the results were 697 NFkB inh -25, Jurkat NFkB inh -3, Gli-Sufu antag -8, aSyn 5UTR inh -22, Mdm2-MdmX inh 4 and KLF5 inhibitor -40.
`COc1ccc(/C=N/n2cnc3c([nH]c4ccc(Br)cc43)c2=O)cc1CN1CCOCC1` gave 697 NFkB inh -2, Jurkat NFkB inh 5, Gli-Sufu antag 4, aSyn 5UTR inh -37, Mdm2-MdmX inh 57*, KLF5 inhibitor -8 and Mdm2-MdmX conf 26.
For CC(=O)Nc1ccc(NC(=O)COC(=O)c2c3c(nc4ccccc24)CCN(Cc2ccccc2)C3)cc1 the results were 697 NFkB inh 1, Jurkat NFkB inh 16, Gli-Sufu antag 7, aSyn 5UTR inh -1, Mdm2-MdmX inh 51*, KLF5 inhibitor 2, Mdm2-MdmX conf 56* and FLuc counter 84*.
O=C1CCC(C(=O)N2CCCCO2)CN1Cc1cccc(F)c1 (centres undefined) was read as 697 NFkB inh -16, Jurkat NFkB inh -7, Gli-Sufu antag 5, aSyn 5UTR inh -32, Mdm2-MdmX inh 0 and KLF5 inhibitor -6.
`COc1cccc2c1Oc1ncccc1N(C(=O)CCC(=O)NCc1ccccc1F)C2` gave 697 NFkB inh -29, Jurkat NFkB inh -19, Gli-Sufu antag 3, aSyn 5UTR inh 2, Mdm2-MdmX inh 2 and KLF5 inhibitor 7.
`CCc1ccccc1NC(=S)N(CCOC)C(C)c1ccco1` (centres undefined) gave 697 NFkB inh 10, Jurkat NFkB inh 7, Gli-Sufu antag 2, aSyn 5UTR inh 3, Mdm2-MdmX inh 25 and KLF5 inhibitor -30.
For C/C(=N\NC(=O)c1cccc(S(=O)(=O)N2CCOCC2)c1)c1ccc(OCC(=O)N(C)C)cc1 the results were 697 NFkB inh 3, Jurkat NFkB inh 1, Gli-Sufu antag 2, aSyn 5UTR inh 7 and Mdm2-MdmX inh 20.
`COc1ccc(-c2noc(N3CCCC(C(=O)Nc4ccc(C(C)=O)cc4)C3)n2)cc1` (centres undefined) gave 697 NFkB inh -91, Jurkat NFkB inh -27, Gli-Sufu antag -26, aSyn 5UTR inh -59, Mdm2-MdmX inh 10 and KLF5 inhibitor -94.
CC(=O)NC1=NN(C(C)=O)C(C)(c2cccs2)S1 (centres undefined) was read as 697 NFkB inh 26, Jurkat NFkB inh 44, Gli-Sufu antag -4, aSyn 5UTR inh 39, Mdm2-MdmX inh 55*, KLF5 inhibitor 8, Mdm2-MdmX conf 42* and FLuc counter 52*.
CCC(C)(O)c1[nH]c2ccc(C(=O)OC)cc2c1C (centres undefined) was read as 697 NFkB inh -43, Jurkat NFkB inh -34, Gli-Sufu antag 7, aSyn 5UTR inh -53, Mdm2-MdmX inh -60 and KLF5 inhibitor -65.
CCC(C)[C@H](NC(=O)c1cc2cc(Cl)ccc2n1C)C(=O)N1CCC(C(=O)O)CC1 (some centres undefined) was read as 697 NFkB inh -1, Jurkat NFkB inh -8, Gli-Sufu antag -7, aSyn 5UTR inh 2, Mdm2-MdmX inh 26 and KLF5 inhibitor -15.
Cc1nn(C)cc1S(=O)(=O)N1CCCCC1C (centres undefined) was read as 697 NFkB inh 6, Jurkat NFkB inh 10, Gli-Sufu antag -3, aSyn 5UTR inh 11, Mdm2-MdmX inh 23 and KLF5 inhibitor -11.
For Cn1c(CC(=O)Nc2ccccc2)c(Sc2ccccc2)c2ccccc21 the results were 697 NFkB inh -26, Jurkat NFkB inh 2, Gli-Sufu antag -1, aSyn 5UTR inh -15, Mdm2-MdmX inh 15 and KLF5 inhibitor -8.
For CSc1nc(N)nc(SCCS(=O)(=O)c2ccc(Cl)cc2)c1C#N the results were 697 NFkB inh -3, Jurkat NFkB inh 23, Gli-Sufu antag 23, aSyn 5UTR inh -24, Mdm2-MdmX inh 57*, KLF5 inhibitor -34 and Mdm2-MdmX conf 23.
For OCC1(Cc2cccc(C(F)(F)F)c2)CCN(Cc2cc3ccccc3o2)CC1 the results were 697 NFkB inh 9, Jurkat NFkB inh -4, aSyn 5UTR inh 13, Mdm2-MdmX inh 9 and KLF5 inhibitor 4.
CCOC(=O)c1[nH]c(C)c(C(=O)Nc2ccc(C)c(Cl)c2)c1C was read as 697 NFkB inh 5, Jurkat NFkB inh -12, Gli-Sufu antag -9, aSyn 5UTR inh -92, Mdm2-MdmX inh 35 and KLF5 inhibitor -5.
Cc1ccc(N/N=C(\C#N)C(N)=S)cc1C was read as 697 NFkB inh -7, Jurkat NFkB inh 18, Gli-Sufu antag 12, aSyn 5UTR inh -44, Mdm2-MdmX inh 64*, KLF5 inhibitor -6, Mdm2-MdmX conf 53* and FLuc counter 72*.
For O=C(NCc1ccco1)/C(=C/c1cccc(C(F)(F)F)c1)c1nc2ccccc2[nH]1 the results were 697 NFkB inh 1, Jurkat NFkB inh 1, Gli-Sufu antag 11, aSyn 5UTR inh -84, Mdm2-MdmX inh 83*, KLF5 inhibitor -1, Mdm2-MdmX conf 84* and FLuc counter 38*.
COc1cnc(-c2ccccn2)nc1N(C)C was read as 697 NFkB inh 5, Jurkat NFkB inh 16, Gli-Sufu antag 37, aSyn 5UTR inh 99*, Mdm2-MdmX inh 72*, KLF5 inhibitor 4, Mdm2-MdmX conf 79* and FLuc counter 42*.

Source: PubChem BioAssay (several laboratories)
